The results in this text go back to a collection of fitness landscapes (doi:10.1126/science.1257360).

In all, about 140,000 sequences were measured (“enrichment ratio after two sorts for PhoP signalling”: median about 0, highest 2% from about 11 on). The sample holds the highest values, similar sequences and a random draw of the others, so the mix is not that of the screen.

To fix the notation:
B1: PhoQ; a variant is named by its letters at X, in order, P23837 (parent)
chain: MKKLLRLFFPLSLRVRFLLATAAVVLVLSLAYGMVALIGYSVSFDKTTFRLLRGESNLFYTLAKWENNKLHVELPENIDKQSPTMTLIYDENGQLLWAQRDVPWLMKMIQPDWLKSNGFHEIEADVNDTSLLLSGDHSIQQQLQEVREDDDDAEMTHSVAVNVYPATSRMPKLTIVVVDTIPVELKSSYMVWSWFIYVLSANLLLVIPLLWVAAWWSLRPIEALAKEVRELEEHNRELLNPATTRELTSLVRNLNRLLKSERERYDKYRTTLTDLTHSLKTPLXXLQXXLRSLRSEKMSVSDAEPVMLEQISRISQQIGYYLHRASMRGGTLLSRELHPVAPLLDNLTSALNKVYQRKGVNISLDISPEISFVGEQNDFVEVMGNVLDNACKYCLEFVEISARQTDEHLYIVVEDDGPGIPLSKREVIFDRGQRVDTLRPGQGVGLAVAREITEQYEGKIVAGESMLGGARMEVIFGRQHSAPKDE

The experiment covers variants of B1. The experiment in a line: enrichment ratio after two sorts for PhoP signalling (ratio (wild type AVST 3.29)); higher = more functional. To be noted: with PhoP (E. coli).
In the case of NFST, the enrichment ratio was at most 0.25. As to PYQI, the enrichment ratio was at most 0.25.

Regarding GTRE, the enrichment ratio was at most 0.25. For SHDG the value was 1.66. Then MTPM, with at most 0.25; and MTVM, with 12.8; and MEVM, with 12.9.

In the case of STVM, the enrichment ratio came to 16.3. LNVM: the enrichment ratio is at most 0.25.

For the variant MTVA, the enrichment ratio was at most 0.25. For MAVM the value was at most 0.25; for GNVM, 22.8; for NEVM, 7.03. For KYVM the value was at most 0.25; for GIVM, 3.78. For ITVM the value was at most 0.25. Turning to WVID, the enrichment ratio was at most 0.25.

As to KGWL, the enrichment ratio is at most 0.25. For GFAY the value was at most 0.25.

As for QNPQ, the enrichment ratio is at most 0.25. VYSV: the enrichment ratio is at most 0.25. For IADP the value was at most 0.25. For TERG the value was at most 0.25. Consider EIGI, for which the enrichment ratio is at most 0.25. Consider GLTA, for which the enrichment ratio was at most 0.25.

Take GLCK: the enrichment ratio is at most 0.25. Turning to GLTI, the enrichment ratio stood at 11.7. For GLTC, the enrichment ratio was at most 0.25. Then GDSM, with 2.79.

With GLWM, the enrichment ratio is at most 0.25. On to GLSM, for which the enrichment ratio is 12.3. Then GLVM, with 16.2; and GLSF, with 4.58. Take RFTN: the enrichment ratio is at most 0.25. Then RWLE, with at most 0.25; and LIDA, with at most 0.25; and LWYT, with at most 0.25.

For the variant VRCA, the enrichment ratio was at most 0.25. For SCQC, the enrichment ratio is at most 0.25. For KMMN, the enrichment ratio is at most 0.25.

On to TMGK, for which the enrichment ratio was at most 0.25. For TMSR, the enrichment ratio was at most 0.25. Then TMSQ, with 13.5. As to TMMW, the enrichment ratio is at most 0.25.

Regarding TMMS, the enrichment ratio was determined as 14.5.

On to MMSA, for which the enrichment ratio is at most 0.25. Consider DMSA, for which the enrichment ratio was at most 0.25. Consider TMSA, for which the enrichment ratio came out at 15.1. Then TMMN, with 11.5. For DMMN the value was at most 0.25; for TMMD, at most 0.25; for FINQ, at most 0.25. For DCDV the value was at most 0.25.

On to ECGF, for which the enrichment ratio was at most 0.25. Then EREC, with at most 0.25.

For the variant TNHL, the enrichment ratio was at most 0.25. Take WDRM: the enrichment ratio was at most 0.25.

Take KETS: the enrichment ratio was at most 0.25. For RLAR the value was at most 0.25; for DGIV, at most 0.25; for KMLV, at most 0.25. For FDFL the value was at most 0.25; for TMWG, at most 0.25; for TMGG, 15.7.

In the case of TMSK, the enrichment ratio was at most 0.25. Then TMMG, with 23.4. For TMWT the value was at most 0.25; for TMSI, 14.2.

For TMTG, the enrichment ratio stood at 3.06. As for MMMT, the enrichment ratio was at most 0.25. Turning to TMMT, the enrichment ratio was 22.9. Then TMVG, with at most 0.25; and TMMV, with 4.75; and DMSI, with at most 0.25. IFIA: the enrichment ratio is at most 0.25. As to IGQM, the enrichment ratio was at most 0.25. Then PWGS, with at most 0.25; and AYGE, with at most 0.25; and THGQ, with at most 0.25.

On to LATF, for which the enrichment ratio was at most 0.25. As for VFAS, the enrichment ratio is at most 0.25. For ESNS the value was at most 0.25; for PACG, at most 0.25; for ITYK, at most 0.25. Then HKVF, with at most 0.25; and KKSE, with at most 0.25. Then ILEH, with at most 0.25; and TMWH, with at most 0.25; and DMQF, with at most 0.25. In the case of TMWQ, the enrichment ratio was at most 0.25. Then TMHP, with at most 0.25.

In the case of TMQF, the enrichment ratio turned out to be 16.1. For TMHQ, the enrichment ratio was determined as 15.4. Turning to MPHD, the enrichment ratio is at most 0.25.

As for PCPI, the enrichment ratio is at most 0.25. On to GGFW, for which the enrichment ratio was at most 0.25. Turning to ESEG, the enrichment ratio is at most 0.25. Then PDQD, with at most 0.25; and VWER, with at most 0.25; and MRPD, with at most 0.25. For SKAV the value was 4.49; for SKTI, 14.2; for SKCL, 11.8. Then SKCI, with 16.6; and SKTA, with 0.276. For SKMI, the enrichment ratio is 4.44. Turning to SKCK, the enrichment ratio was at most 0.25.

On to SKCS, for which the enrichment ratio came out at 6.51. With SKTS, the enrichment ratio stood at 3.33.

Consider SKKL, for which the enrichment ratio was at most 0.25. For SKMV the value was 14.3. For SKPL the value was at most 0.25; for VFSR, at most 0.25; for FRTG, at most 0.25. For PMFK the value was at most 0.25. Regarding FGSI, the enrichment ratio is at most 0.25. For VKKE, the enrichment ratio is at most 0.25. In the case of PRSV, the enrichment ratio is at most 0.25. For SKMQ the value was 13.1.

As to SKHP, the enrichment ratio is at most 0.25.

With SKCA, the enrichment ratio turned out to be 11.7.

SKKI: the enrichment ratio is at most 0.25. Then SKPI, with at most 0.25; and SKCY, with 16.7. For SKCE the value was 5.46; for SKCT, 14.2.

With SKMT, the enrichment ratio worked out at 10.8.

As to SKPY, the enrichment ratio is at most 0.25. Then SKAT, with 5.34; and SKKQ, with at most 0.25; and DRIT, with at most 0.25. Turning to DNWQ, the enrichment ratio was at most 0.25. Then MKCF, with at most 0.25; and SKCV, with 12.3; and SKCF, with 13.8. Take SKIV: the enrichment ratio worked out at 4.99. For SKHF the value was at most 0.25. For the variant SKFW, the enrichment ratio was at most 0.25.

As to IRSK, the enrichment ratio is at most 0.25.

Turning to GTMP, the enrichment ratio was at most 0.25. Then NADQ, with at most 0.25. Then NGYQ, with at most 0.25; and QTYQ, with 4.58. In the case of QPYQ, the enrichment ratio was at most 0.25. Regarding TTYQ, the enrichment ratio worked out at 11.4. With QGYQ, the enrichment ratio stood at 13.9.

On to STYQ, for which the enrichment ratio is at most 0.25.

Turning to TGYQ, the enrichment ratio came to 15.9.

FFYQ: the enrichment ratio was at most 0.25. For the variant RGYQ, the enrichment ratio was at most 0.25. For KSYQ the value was at most 0.25; for YTYQ, at most 0.25; for QEYQ, 30.4. With DEAF, the enrichment ratio was at most 0.25.
